The values below come from PubChem BioAssay AID1521 (The Scripps Research Institute Molecular Screening Center, 2009).

Some of the results follow. A number with no mark means an inactive call. Calls of active or inactive are those of the source.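 How the source made its calls: active means mean inhibition above the hit cutoff derived in the earlier primary screen (cut at about 25% in these data); inactive means the rest.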

This assay in a line: viability loss in Ba/F3 EpoR-JAK2V617F cells, confirmation, JAK2V617F inhibitor project, cell-based, luminescence, triplicate (AID 1521).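 Further: 0% = DMSO-treated cells and 100% = JAK inhibitor I control wells; higher means lower luminescence from reduced cell ATP and viability.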 The note with it: CellTiter-Glo luminescence, at 5.6 µM, hits give high values. In general terms: Cellular ATP, detected with luciferase, serves as a proxy for viable cell number.
Turning to `COc1cc(OC)cc(C(=O)N[C@H](C(=O)Nc2nc3ccccc3[nH]2)C(C)C)c1`, the inhibition was 99.1% (active).
`N#C/C=C\Oc1ccc(Cl)cc1N`: the inhibition is 39.2% (active).
Take `O=c1oc2ccccc2cc1-c1cn(-c2ccccc2)c(=S)[nH]1`: the inhibition was 92.7% (active).
On to `COc1ccc(-c2csc(Nc3ccc(O)cc3)n2)cc1`, for which the inhibition is 97.2% (active).
Then `COc1ccc(OC)c(Nc2nc(-c3ccc(O)c(O)c3)cs2)c1`, with 99% (active).
Consider `O=C(CCl)Nc1ccc(Sc2ccc(NC(=O)CCl)cc2)cc1`, for which the inhibition is 99.7% (active).
Regarding `Cc1ccc(S(=O)(=O)C2(S(=O)(=O)c3ccc(C)cc3)CCCC2)cc1`, the inhibition was 62.1% (active).
With `CCCn1c(NC(=O)C23CC4CC(CC(O)(C4)C2)C3)nc2ccccc21`, the inhibition was -6.61%.
In the case of `CCn1c(/C=C/c2ccc([N+](=O)[O-])o2)nc2ccccc2c1=O`, the inhibition was 99.1% (active).
In the case of `Cc1cccc(NC(=O)c2ccc([N+](=O)[O-])o2)c1`, the inhibition was 84.7% (active).
Turning to `CSCC(=O)N1CCCC(C(=O)c2cc(F)ccc2F)C1` (stereo not drawn), the inhibition is -9.05%.
For `COc1ccccc1N1CCN(Cc2ccc(OC)c3ccccc23)CC1`, the inhibition is 31.5% (active).
On to `Oc1ccc(/C=N/Nc2ccc(C(F)(F)F)cn2)cc1O`, for which the inhibition is 99.2% (active).
In the case of `CCCc1nc2ccccc2c(=O)n1/N=C/c1ccc(O)c(O)c1`, the inhibition is 67.2% (active).
On to `c1ccc2c(c1)CSc1sccc1C2=C1CCNCC1`, for which the inhibition is 57.9% (active).
As for `Cc1ccc(C2=NN(C)c3nc4ccccc4n3C2)cc1`, the inhibition was -7.33%.
Take `COc1cc(OC)c(C(=O)NC2CCCCCC2)cc1OC`: the inhibition is 18.7%.
In the case of `CN(Cc1ccc2nsnc2c1)Cc1nc(Cc2cccc(F)c2)no1` it was 7.27%; in that of `Cc1ccc(NC(=S)N(CCCN2CCC(C)CC2)Cc2ccco2)cc1`, 52.5% (active); in that of `Cn1c(CCN2CCCCCC2)nc2cc(NC(=O)Nc3ccccc3)ccc21`, -1.25%.
With `COc1ccc(Cc2nnc(N/N=C/c3ccccc3O)[nH]c2=O)cc1OC`, the inhibition was 98.9% (active).
`CCC1CCCCN1CCCNC(=O)c1cc2c(Cl)nc3ccccc3c2s1` (stereo not drawn): the inhibition was 12.1%.
Then `O=C(CCl)N(Cc1cccc([N+](=O)[O-])c1)c1cccc(Cl)c1`, with 99.7% (active).

What is called inhibition is the change of the read-out against control, counted positive when it falls.
